Results published in PubChem BioAssay (EPA / NIEHS).
Activity calls are given as the source filed them. Rule for the calls: active = hit-call score of the fitted dose curve at least 0.9, where 1 is the maximum; inactive = score below 0.9.

Assay: ATG_BRE_CIS: Attagene CIS-FACTORIAL HepG2 Assay for human Bone Morphogenetic Protein (BMP) Response Element (BRE) (AID 2282933)
Conditions: HepG2 BMP response element reporter, Attagene transcription factor profiling; actives raise or lower the signal
Method in brief: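 Endogenous transcription factor activity read in transiently transfected HepG2 cells after 24 h chemical exposure. Bidirectional curve fitting against DMSO; readout is reporter transcript level by RT-PCR with capillary electrophoresis of labelled products.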
In the case of `CCCCCCCCCCCC#N`, the outcome is reported as “inactive”.
With `O=C(NC(=O)c1c(F)cccc1F)Nc1ccc(Oc2ccc(C(F)(F)F)cc2Cl)cc1F` the outcome was “inactive”.
For `CC1CCCC1.[C-]#[O+].[C-]#[O+].[C-]#[O+].[Mn]`, the outcome was “inactive”.
With `CCCCNP(N)(N)=S` the outcome was “inactive”.
With `CC(=O)C=Cc1ccccc1` the AC50 was 74.5 µM (active).
With `CCC(=O)c1ccc(Cl)cc1` the outcome was “inactive”.
For `Nc1ccccc1C(=O)Oc1ccc2ccccc2c1`, the AC50 was 161 µM (active).
For `C=CC(=O)OC`, the outcome was “inactive”.
In the case of `CC(C)CCCCCCCOC(=O)c1ccccc1C(=O)OCCCCCCCC(C)C`, the outcome is reported as “inactive”.
In the case of `N#CCNCC#N`, the outcome is reported as “inactive”.
In the case of `CN(C)N`, the outcome is reported as “inactive”.
For `CN1C[C@H](C(=O)N[C@]2(C)O[C@@]3(O)[C@@H]4CCCN4C(=O)[C@H](Cc4ccccc4)N3C2=O)C=C2c3cccc4[nH]cc(c34)C[C@H]21`, the outcome was “inactive”.
With `O=[N+]([O-])C=Cc1ccccc1` the AC50 was 44.2 µM (active).
With `Nc1ccc(Cl)c(Cl)c1` the outcome was “inactive”.
With `CCCCOP(=O)(O)OCCCC` the outcome was “inactive”.
For `O=C(O)CCl`, the outcome was “inactive”.
With `CC(O)CN(CC(C)O)CC(C)O` (configuration not stated) the outcome was “inactive”.
In the case of `Nc1cc(Cl)cc(Cl)c1`, the outcome is reported as “inactive”.
In the case of `O=[N+]([O-])c1ccc(Cl)cc1`, the outcome is reported as “inactive”.
For `Cc1ccc(C)c2ccccc12`, the outcome was “inactive”.
In the case of `C=CCO`, the outcome is reported as “inactive”.
In the case of `COC(=O)COc1ccc(Cl)cc1Cl`, the outcome is reported as “inactive”.
For `[CH3][Sn]([Cl])([Cl])[Cl]`, the outcome was “inactive”.
In the case of `CC(=O)c1cc2c(cc1C)C(C)(C)C(C)CC2(C)C` (configuration not stated), the AC50 is reported as 26.5 µM (active).
In the case of `Nc1ccc(-c2ccc(N)c(N)c2)cc1N`, the outcome is reported as “inactive”.
For `c1cc(OCC2CO2)ccc1Cc1ccc(OCC2CO2)cc1` (configuration not stated), the outcome was “inactive”.
For `C=CC(=O)OCCCCOC(=O)C=C`, the outcome was “inactive”.
With `c1ccc2c(c1)CCCC2` the outcome was “inactive”.
For `CCOC(=O)C1OC1(C)c1ccccc1` (configuration not stated), the outcome was “inactive”.
For `[Cl][Sb]([Cl])[Cl]`, the outcome was “inactive”.
In the case of `COc1ncc(F)c2nc(S(=O)(=O)Nc3c(F)cccc3F)nn12`, the outcome is reported as “inactive”.
For `CC(C)[C@@H](C(=O)O[C@@H](C#N)c1cccc(Oc2ccccc2)c1)c1ccc(Cl)cc1`, the outcome was “inactive”.
In the case of `C[C@]12CC[C@H]3[C@@H](CC[C@@]45O[C@@H]4C(O)=C(C#N)C[C@]35C)[C@@H]1CC[C@@H]2O`, the outcome is reported as “inactive”.
In the case of `O=[N+]([O-])c1cc([N+](=O)[O-])c2ccccc2c1`, the outcome is reported as “inactive”.
In the case of `O=C(O)C(Br)Br`, the outcome is reported as “inactive”.
With `C=CC(=O)OCCO` the AC50 was 36.9 µM (active).
With `CCCCCCCCCCCCCCCC[N+](C)(C)C` the outcome was “inactive”.
